Results filed as inconclusive are left out. Active and inactive are the calls of the source. Calls come from the whole dose curve; as a rule, active = well fitted inhibition curve with a large enough effect; inconclusive = small, poorly fitted or top-dose-only effect; inactive = no such curve, though single readings can be large or run the other way.
The compounds below were run against Cytochrome P450 2C9 (Homo sapiens) (UniProt P11712) (assay: qHTS for inhibitors of CYP2C9 against the NCATS DSHEA and TCM libraries (AID 1919973)). Conditions: recombinant CYP2C9 enzyme activity, luminescence; series mostly up to 34.1 µM; activity change, negative = inhibition: at the top concentration.
In short: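 Each CYP isoform and its pro-luciferin substrate, at isoform-specific final concentrations, were preincubated 15 min at RT with substances. NADPH regeneration solution (1x) started a 30-45 min reaction, and P450-Glo luminescence was read.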
% is set by controls: 0 for no effect and ±100 for the full control effect; potency is the fitted concentration of half-maximal effect.

Cytochrome P450 2C9 (Homo sapiens), sequence (P11712 whole entry, looked up, canonical isoform): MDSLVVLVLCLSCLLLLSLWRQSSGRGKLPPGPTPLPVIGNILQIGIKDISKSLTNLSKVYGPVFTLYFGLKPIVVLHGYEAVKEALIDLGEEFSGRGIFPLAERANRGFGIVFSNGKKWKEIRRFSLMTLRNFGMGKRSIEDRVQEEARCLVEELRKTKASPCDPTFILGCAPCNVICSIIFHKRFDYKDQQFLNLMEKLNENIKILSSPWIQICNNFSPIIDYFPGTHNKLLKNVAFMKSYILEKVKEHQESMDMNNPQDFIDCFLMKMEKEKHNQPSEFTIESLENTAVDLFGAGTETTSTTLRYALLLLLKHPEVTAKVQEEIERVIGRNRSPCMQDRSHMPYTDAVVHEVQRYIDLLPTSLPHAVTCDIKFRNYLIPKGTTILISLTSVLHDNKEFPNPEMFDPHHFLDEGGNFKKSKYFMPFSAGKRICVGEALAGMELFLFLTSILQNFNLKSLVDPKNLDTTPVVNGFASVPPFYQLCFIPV

Row | SMILES | activity change, negative = inhibition | Potency
1 | O=C(/C=C/c1ccc(O)c(O)c1)O[C@@H]1CC(C(=O)O)=C[C@@H](O)[C@H]1O | -5.75% (inactive) | 
2 | CC(C)=CCCC(C)(OC1OC(COC2OC(CO)C(O)C2O)C(O)C(O)C1O)C1CCC2(C)C1C(O)CC1C3(C)CCC(OC4OC(CO)C(O)C(O)C4OC4OC(CO)C(O)C(O)C4O)C(C)(C)C3CCC12C (stereo not drawn) | 6.13% (inactive) | 
3 | CC[C@H](CC[C@@H](C)[C@H]1CCC2C3CCC4C[C@@H](O)CC[C@]4(C)C3CC[C@@]21C)C(C)C (stereo partly drawn) | 14.5% (inactive) | 
4 | O=C(O)CC(O)(C(=O)O)C(O)C(=O)O (stereo not drawn) | 5.91% (inactive) | 
5 | CCCCCC(=O)CC | 22.8% [at 104 µM] (inactive) | 
6 | C=C1CC[C@H](O)C/C1=C\C=C1/CCC[C@]2(C)[C@@H]([C@H](C)CC[C@H](C)C(C)C)CC[C@@H]12 |  | 10 µM (active)
7 | CC1(C)C2CCC1(C)C(O)C2 (stereo not drawn) | 7.92% (inactive) | 
8 | O[C@@H]1[C@@H](O)[C@H](OC/C=C/c2ccccc2)O[C@H](CO[C@@H]2OC[C@H](O)[C@H](O)[C@H]2O)[C@H]1O | 7.67% (inactive) | 
9 | CC(=O)O[C@H]1[C@H](O[C@H]2CC[C@]34C[C@]35CC[C@]3(C)[C@@H]([C@@]6(C)CC[C@@H](C(C)(C)O)O6)[C@@H](O)C[C@@]3(C)[C@@H]5C[C@H](O[C@@H]3O[C@H](CO)[C@@H](O)[C@H](O)[C@H]3O)[C@H]4C2(C)C)OC[C@@H](O)[C@@H]1O | -8.27% (inactive) | 
10 | OCC1=C[C@@H](O)[C@@H]2C=CO[C@@H](OC3O[C@H](CO)[C@@H](O)[C@H](O)[C@H]3O)[C@H]12 (stereo partly drawn) | 3.89% (inactive) | 
11 | CCCCCCCCCC=O | -24.1% [at 58.3 µM] (inactive) | 
12 | CC(=O)OC1CC2CCC1(C)C2(C)C (stereo not drawn) | 20.1% (inactive) | 
13 | CC(C)=CCCC(C)=CCCC(C)=CCCC=C(C)CCC=C(C)CCC=C(C)C | 2.73% (inactive) | 
14 | CCCCCCCCCCCCCCCCCCCCCCCCCCCCCCO | 4.8% [at 4.27 µM] (inactive) | 
15 | CC(C)c1ccc(C=O)cc1 | 11.2% [at 58.3 µM] (inactive) | 
16 | O=Cc1ccccc1O | 10.5% [at 58.3 µM] (inactive) | 
17 | CC/C=C\C/C=C\C/C=C\C/C=C\CCCCC(=O)O | -16.1% [at 4.27 µM] (inactive) | 
18 | C=C1C[C@@]23CC[C@H]4[C@@](C)(CCC[C@@]4(C)C(=O)O[C@@H]4O[C@H](CO)[C@@H](O)[C@H](O)[C@H]4O)[C@@H]2CC[C@]1(O[C@@H]1O[C@H](CO)[C@@H](O)[C@H](O[C@@H]2O[C@H](CO)[C@@H](O)[C@H](O)[C@H]2O)[C@H]1O[C@@H]1O[C@@H](C)[C@H](O)[C@@H](O)[C@H]1O)C3 | 13.9% (inactive) | 
19 | C=C1C[C@]23CC[C@H]4[C@@](C)(CCC[C@@]4(C)C(=O)O)[C@@H]2CC[C@@]1(O[C@@H]1O[C@H](CO)[C@@H](O)[C@H](O)[C@H]1O[C@@H]1O[C@H](CO)[C@@H](O)[C@H](O)[C@H]1O)C3 | 9.85% (inactive) | 
20 | Cc1ccc(C(C)C)cc1 | 18.7% [at 58.3 µM] (inactive) | 
21 | OCCc1ccc(O)cc1 | 4.92% [at 58.3 µM] (inactive) | 
22 | CN(CC(=O)O)C(=N)N | 20.8% [at 104 µM] (inactive) | 
23 | COc1ccc(C(=O)O)cc1 | 7.34% [at 58.3 µM] (inactive) | 
24 | CC(C)(O)[C@@H]1CC[C@](C)([C@@H]2[C@H](O)C[C@]3(C)C4C[C@@H](O[C@H]5O[C@@H](CO)[C@H](O)[C@@H](O)[C@@H]5O)C5C(C)(C)[C@H](O[C@H]6OC[C@H](O)[C@@H](O)[C@@H]6O)CC[C@]56CC46CC[C@@]23C)O1 (stereo partly drawn) | 7.13% (inactive) | 
25 | C=CC(=C)CCC=C(C)C | 7.66% (inactive) | 
26 | CC1=CCC(O)(C(C)C)CC1 (stereo not drawn) | 2.7% [at 58.3 µM] (inactive) | 
27 | CC(C)=CCC[C@](C)(O[C@@H]1O[C@H](CO)[C@@H](O)[C@H](O)[C@H]1O)[C@H]1CC[C@]2(C)[C@@H]1[C@H](O)C[C@@H]1[C@@]3(C)CC[C@H](O)C(C)(C)[C@@H]3[C@@H](O[C@@H]3O[C@H](CO)[C@@H](O)[C@H](O)[C@H]3O[C@@H]3O[C@@H](C)[C@H](O)[C@@H](O)[C@H]3O)C[C@]12C | 10.6% (inactive) | 
28 | C[C@@H]1O[C@@H](OC[C@H]2OC(Oc3c(-c4ccc(O)c(O)c4)oc4cc(O)cc(O)c4c3=O)[C@H](O)[C@@H](O)[C@@H]2O)[C@H](O)[C@H](O)[C@H]1O (stereo partly drawn) | 0.795% (inactive) | 
